Reference: PubChem BioAssay (NCATS)
Inconclusive results are not listed. Active and inactive are the calls of the source. Calls follow the shape of the full dose curve. Starred links: 1 amine or outer side, 2 acyl side, 3 side chain; linkers in the order of their positions; H or OH if unused. Non-standard residues stand in square brackets, D forms with d. Residues, ends and D or L forms follow the SMILES beside them. ξ: configuration not given here. X4 = O=C(C1CC2(c3ccc(O)cc3)c3ccccc3NC2N1[*:1])[*:2]; ξW = NC(Cc1c[nH]c2ccccc12)C(=O)O; ξY = NC(Cc1ccc(O)cc1)C(=O)O

Experiment: qHTS for inhibitors of Rabies Virus screened against the NCATS CANVASS Library (AID 1347402); also: 0% is about no effect
Conditions: Rabies virus infection cell assay; series mostly up to 45.9 µM

Row | SMILES | outcome | activity change, negative = inhibition
1 | O=C(O)CC1OCc2c(O)cccc21 (stereo not given) | inactive | 
2 | COc1cc(C2OCC3C(c4ccc(O)c(OC)c4)OCC23)ccc1O (stereo not given) |  | 3.04% [at 9.14 µM] (inactive)
3 | COC(=O)[C@]1([C@H]2CCC(=O)O2)CC(=O)c2c(O)cc(C)cc2O1 | inactive | 
4 | CC1C(=O)C23CCC1C[C@]21O[C@@H]2C(C)(C)C=CC(=O)[C@@]23COC1=O (stereo not given in full) | inactive | 
5 | CC1(C)C=Cc2c(ccc3c2OC[C@@H](c2ccc(O)cc2O)C3)O1 | inactive | 
6 | O=C1CCC(=O)N(O)CCCCCNC(=O)CCC(=O)N(O)CCCCCNC(=O)CCC(=O)N(O)CCCCCN1 | inactive | 
7 | C=C1C[C@@]23C=CC(=O)[C@@](C)(CCC(=O)Nc4c(O)ccc(C(=O)O)c4O)C2C[C@@H]1CC3 (stereo not given in full) | inactive | 
8 | C=C1[C@@]2(C)CC3C4(C)CCC(O)C(C)(C)C4CCC3(C)[C@]1(C(=O)OC)C(=O)C(C)(O)C2=O (stereo not given in full) | inactive | 
9 | CC(=O)O[C@H]1c2ccccc2-c2c3c(cc4c2[C@@H]1N(C(C)=O)CC4)OCO3 | inactive | 
10 | CC[C@H](C)[C@H](NC(=O)C(Cc1ccc(O)cc1)NC(=O)C(Cc1c[nH]c2ccccc12)NC(=O)[C@H](C)N)C(=O)N1C(C(=O)NC(Cc2ccc(O)cc2)C(=O)O)CC2(c3ccc(O)cc3)c3ccccc3NC12 (stereo not given in full) (H-A[ξW][ξY]I[X4][ξY]-OH) | inactive | 
11 | Oc1ccc(C2c3c(O)cc(O)cc3[C@@H]3C(c4ccc(O)cc4)c4c(O)cc(O)cc4[C@H]23)cc1 (stereo not given in full) | inactive | 
12 | CO[C@@H]1[C@H](O)[C@@H](C)O[C@@H](OC[C@H]2/C=C/C=C/C(=O)C(C)C[C@H](C)C(O[C@@H]3O[C@H](C)CC4(OC(=O)O[C@@H]4C)C3O)[C@@H](C)/C=C/C(=O)OC2C)[C@@H]1OC (stereo not given in full) | inactive | 
13 | CC(C)=CCC[C@]1(C)[C@H]2CC(=O)[C@@]3(CO3)[C@@H]1C2 | inactive | 
14 | C=C(C)CC[C@H](Cc1c(O)cc(O)c2c1O[C@H](c1ccc(O)cc1O)CC2=O)C(=C)C | inactive | 
15 | CC12C[C@]3(O)O[C@@H](O1)[C@]1(COC(=O)c4ccccc4)[C@@H]3CC21OC1OC(CO)C(O)C(O)C1O (stereo not given in full) | inactive | 
16 | CC1=CC[C@@]2(C[C@@H]1O)[C@@H](C(=O)O)CC[C@H]2C(C)C | inactive | 
17 | C=C[C@@]1(C)CC[C@@H]([C@H](C)C(C)=O)O1 | inactive | 
18 | CC(C)=CCCC(C)(O)[C@H]1CC=C(C)C(O)C1 (stereo not given in full) | inactive | 

Row | SMILES | outcome | activity change, negative = inhibition
19 | COC12OC1(C13OC1(OC)C(=O)c1cc4cc(C)oc(=O)c4c(O)c1C3O)C(O)c1c(cc3cc(C)oc(=O)c3c1O)C2=O (stereo not given) | inactive | 
20 | C/C1=C/[C@@H](C)[C@H](O)[C@@H](O)/C=C/CC/C=C/C(=O)O[C@@H]1[C@H](C)C(=O)CCCC1CC(=O)NC(=O)C1 | inactive | 
21 | COc1ccc2oc3c(OC)c(OC)c(OC)c(OC)c3c(=O)c2c1 |  | -7.41% [at 9.14 µM] (inactive)
22 | CC[C@@H]1C[C@@]2(CC)OC(=O)[C@@]3(CC)OC(=O)[C@@H]1[C@@H]23 | inactive | 
23 | C=C[C@](Cl)(CBr)CCC=C(C)C | inactive | 
24 | COc1cc2c(c(O)c1O)C(=O)c1c(coc1C)C2=O | inactive | 
25 | C/C(=C\[C@H](C)C(=O)/C=C/CC1CC(=O)NC(=O)C1)[C@@H]1OC(=O)CCCC/C=C/[C@H](O)[C@@H](O)[C@@H]1C | inactive | 
26 | CC(CCC[C@]1(C)C(=O)C=C[C@@]23C[C@]4(C)O[C@@H](C[C@@H]4[C@H]2O)C31)C(=O)O (stereo not given in full) | inactive | 
27 | CN1CC[C@@]2([C@@]34CCN(C)[C@@H]3Nc3ccccc34)c3ccccc3N[C@@H]12 | inactive | 
28 | C/C(=C\CC/C(C)=C/CC[C@]1(C)CCc2cc(O)cc(C)c2O1)CC/C=C(\C)C(=O)O | inactive | 
29 | O=C1C[C@@H](c2ccc(O)c(-c3c(O)cc(O)c4c3O[C@H](c3ccc(O)cc3)CC4=O)c2)Oc2cc(O)cc(O)c21 | inactive | 
30 | C[C@@H]1C(=O)[C@]23CC[C@H]1C[C@]21O[C@H]2C(C)(C)C=CC(=O)[C@]23COC1=O | inactive | 
31 | C/C1=C\CC(=O)/C=C/C=C\c2csc(n2)[C@@H](C)NC(=O)C[C@@](S)([C@@H](C)C(=O)O)CC1 | inactive | 
32 | O=Cc1ccc2n1C[C@]1(C[C@H](O)[C@@H](CO)O1)OC2 | inactive | 
33 | C[C@H]1C[C@@H]([C@@H]2CC[C@]34O[C@H](CC[C@@]35C[C@H](C)C(=O)O5)CN24)OC1=O | inactive | 
34 | C/C=C1/CC[C@@H]2c3[nH]c4ccccc4c3CCN2C1 | inactive | 
35 | CC(=O)[C@@H]1[C@@H](O)C[C@H]2[C@]3(C)CC[C@H]4C(C)(C)CCC[C@]4(CO)[C@H]3C[C@H]3OC(=O)[C@@H]1[C@@]32C | inactive | 
